Reference: PMC7862700, “An all-to-all approach to the identification of sequence-specific readers for epigenetic DNA modifications on cytosine”

Legend:
Assay in all cases: DAPPL (digital affinity profiling via proximity ligation, sequencing); 10 mM Tris-HCl pH 7.5, 50 mM NaCl, 1 mM DTT, 4% glycerol, room temperature, 30 min; GST-TFs on glutathione beads, 16-mer random dsDNA library, 0.1% formaldehyde crosslink after washing; high values mean tight binding
Settings in all cases: protein: recombinant; tags: N-terminal GST; dsDNA, one strand shown
[1] = biological target: T1, ERF (Homo sapiens, UniProt P50548 1-548)
T1 sequence: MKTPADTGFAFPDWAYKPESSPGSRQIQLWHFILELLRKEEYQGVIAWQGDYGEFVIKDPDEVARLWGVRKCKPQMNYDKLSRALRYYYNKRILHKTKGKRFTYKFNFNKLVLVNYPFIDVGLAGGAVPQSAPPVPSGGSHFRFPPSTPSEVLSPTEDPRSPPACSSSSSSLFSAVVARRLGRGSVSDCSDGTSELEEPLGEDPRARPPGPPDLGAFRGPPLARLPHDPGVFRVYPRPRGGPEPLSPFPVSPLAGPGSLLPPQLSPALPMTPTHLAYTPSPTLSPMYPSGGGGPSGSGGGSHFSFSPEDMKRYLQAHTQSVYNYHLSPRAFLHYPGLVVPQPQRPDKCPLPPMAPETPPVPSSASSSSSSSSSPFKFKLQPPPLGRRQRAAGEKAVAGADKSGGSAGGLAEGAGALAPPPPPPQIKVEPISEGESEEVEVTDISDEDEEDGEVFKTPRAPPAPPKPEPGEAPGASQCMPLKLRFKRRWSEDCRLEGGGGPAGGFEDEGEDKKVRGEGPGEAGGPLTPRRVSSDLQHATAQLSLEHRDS
In short: (§1)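 Human transcription factors carrying a GST fusion were produced in yeast, bound to glutathione beads, tagged with DNA barcodes and pooled together with a tag-only sample. Each pool was held with 200 nmole of a random double-stranded 16-mer DNA library in Tris/NaCl/DTT/glycerol buffer for 30 min at room temperature, then washed, crosslinked in 0.1% formaldehyde, proximity-ligated with BsaI/T4 ligase (1 h, 37 °C), PCR-amplified and sequenced on an Illumina NextSeq500. Binding signal is the read frequency of each hexamer for a given factor divided by its frequency in the tag-only sample.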

[2] = biological target: T2, ETV3L (Homo sapiens, UniProt Q6ZN32 1-361)
T2 sequence: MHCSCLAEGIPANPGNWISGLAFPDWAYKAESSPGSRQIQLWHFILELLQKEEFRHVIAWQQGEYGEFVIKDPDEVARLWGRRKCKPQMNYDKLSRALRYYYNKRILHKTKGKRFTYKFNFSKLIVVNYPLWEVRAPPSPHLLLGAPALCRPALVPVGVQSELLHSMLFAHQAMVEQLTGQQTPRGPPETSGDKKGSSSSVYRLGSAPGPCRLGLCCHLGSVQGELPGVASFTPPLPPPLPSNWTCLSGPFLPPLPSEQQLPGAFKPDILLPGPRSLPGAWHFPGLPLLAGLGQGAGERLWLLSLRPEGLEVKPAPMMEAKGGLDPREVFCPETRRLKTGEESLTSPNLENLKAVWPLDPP
In short: as §1

[3] = biological target: T3, ETS2 (Homo sapiens, UniProt P15036 1-469)
T3 sequence: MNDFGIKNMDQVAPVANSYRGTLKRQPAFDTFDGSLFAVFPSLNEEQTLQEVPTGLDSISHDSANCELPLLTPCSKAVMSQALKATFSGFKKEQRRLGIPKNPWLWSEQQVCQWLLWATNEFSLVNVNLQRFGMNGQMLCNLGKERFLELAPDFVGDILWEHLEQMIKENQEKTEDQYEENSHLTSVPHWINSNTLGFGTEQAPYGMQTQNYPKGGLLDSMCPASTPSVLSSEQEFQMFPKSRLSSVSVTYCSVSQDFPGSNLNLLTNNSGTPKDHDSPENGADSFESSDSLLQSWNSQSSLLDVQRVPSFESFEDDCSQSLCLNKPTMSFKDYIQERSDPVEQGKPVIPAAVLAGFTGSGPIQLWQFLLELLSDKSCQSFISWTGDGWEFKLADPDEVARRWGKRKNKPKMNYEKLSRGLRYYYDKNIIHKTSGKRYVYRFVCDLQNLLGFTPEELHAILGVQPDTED
In short: as §1

[4] = biological target: T4, SPDEF (Homo sapiens, UniProt O95238 1-335)
T4 sequence: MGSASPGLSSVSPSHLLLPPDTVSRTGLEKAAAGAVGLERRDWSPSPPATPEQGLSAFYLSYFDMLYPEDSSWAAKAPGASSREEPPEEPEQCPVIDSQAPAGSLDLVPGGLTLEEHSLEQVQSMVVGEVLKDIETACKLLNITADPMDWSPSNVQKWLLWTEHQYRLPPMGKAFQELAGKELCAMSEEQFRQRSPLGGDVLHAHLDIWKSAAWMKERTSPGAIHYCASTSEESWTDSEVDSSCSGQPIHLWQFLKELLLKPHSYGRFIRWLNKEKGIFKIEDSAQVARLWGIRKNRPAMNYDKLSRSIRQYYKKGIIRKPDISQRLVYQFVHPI
In short: as §1

[5] = biological target: T5, ETV7 (Homo sapiens, UniProt Q9Y603 1-341)
T5 sequence: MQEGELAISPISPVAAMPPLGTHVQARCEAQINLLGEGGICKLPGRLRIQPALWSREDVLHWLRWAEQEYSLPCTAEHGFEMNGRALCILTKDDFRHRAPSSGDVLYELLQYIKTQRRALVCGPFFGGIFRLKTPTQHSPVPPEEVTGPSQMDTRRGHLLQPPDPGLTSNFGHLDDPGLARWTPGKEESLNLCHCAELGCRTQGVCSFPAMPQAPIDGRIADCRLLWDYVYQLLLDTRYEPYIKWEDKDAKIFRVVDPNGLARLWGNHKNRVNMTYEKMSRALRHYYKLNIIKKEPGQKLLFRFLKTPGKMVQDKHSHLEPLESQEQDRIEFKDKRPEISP
In short: as §1

[6] = biological target: T6, ELF5 (Homo sapiens, UniProt Q9UKW6-2 1-255)
T6 sequence: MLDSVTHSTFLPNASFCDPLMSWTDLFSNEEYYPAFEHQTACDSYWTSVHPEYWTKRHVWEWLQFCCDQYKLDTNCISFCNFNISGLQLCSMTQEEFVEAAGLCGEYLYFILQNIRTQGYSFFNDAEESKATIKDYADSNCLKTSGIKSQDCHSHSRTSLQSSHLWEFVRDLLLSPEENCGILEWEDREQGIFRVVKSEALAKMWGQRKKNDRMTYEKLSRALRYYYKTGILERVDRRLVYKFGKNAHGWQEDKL
In short: as §1

[7] = biological target: T7, ETV3 (Homo sapiens, UniProt P41162-2 1-143)
T7 sequence: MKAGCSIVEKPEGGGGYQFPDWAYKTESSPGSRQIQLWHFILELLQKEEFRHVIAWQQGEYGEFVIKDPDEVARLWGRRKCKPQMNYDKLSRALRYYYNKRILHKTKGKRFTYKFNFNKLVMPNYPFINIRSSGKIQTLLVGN
In short: as §1

[8] = biological target: ETV6 (Homo sapiens, UniProt P41212 1-452)
In short: as §1

Sequence of ETV6 (P41212 whole entry): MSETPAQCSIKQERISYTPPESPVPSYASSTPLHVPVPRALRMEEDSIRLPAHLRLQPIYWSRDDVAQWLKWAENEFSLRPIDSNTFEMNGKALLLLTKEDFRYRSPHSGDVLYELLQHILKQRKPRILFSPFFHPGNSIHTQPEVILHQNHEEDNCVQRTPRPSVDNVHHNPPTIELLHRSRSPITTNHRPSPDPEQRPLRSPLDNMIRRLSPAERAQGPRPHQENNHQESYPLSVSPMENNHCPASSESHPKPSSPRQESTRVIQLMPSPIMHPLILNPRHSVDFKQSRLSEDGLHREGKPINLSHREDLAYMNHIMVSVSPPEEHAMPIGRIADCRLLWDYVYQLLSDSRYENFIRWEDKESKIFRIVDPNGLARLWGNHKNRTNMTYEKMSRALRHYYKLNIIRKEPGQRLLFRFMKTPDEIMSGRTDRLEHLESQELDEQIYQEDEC

Sequence | binding signal [1] | binding signal [2] | binding signal [3] | binding signal [4] | binding signal [5] | binding signal [6] | binding signal [7] | binding signal [8]
AGTTCC | 1.73 fold enrichment (6-mer frequency, TF over GST control) | 2.15 fold enrichment (6-mer frequency, TF over GST control) | 2.17 fold enrichment (6-mer frequency, TF over GST control) | 2.56 fold enrichment (6-mer frequency, TF over GST control) | 1.94 fold enrichment (6-mer frequency, TF over GST control) | 2.79 fold enrichment (6-mer frequency, TF over GST control) | 2.38 fold enrichment (6-mer frequency, TF over GST control) | 2.17 fold enrichment (6-mer frequency, TF over GST control)
TTGTCC | 1.35 fold enrichment (6-mer frequency, TF over GST control) | 1.43 fold enrichment (6-mer frequency, TF over GST control) | 1.38 fold enrichment (6-mer frequency, TF over GST control) | 1.45 fold enrichment (6-mer frequency, TF over GST control) | 1.25 fold enrichment (6-mer frequency, TF over GST control) | 1.39 fold enrichment (6-mer frequency, TF over GST control) | 1.36 fold enrichment (6-mer frequency, TF over GST control) | 1.32 fold enrichment (6-mer frequency, TF over GST control)
CTACGT | 1.24 fold enrichment (6-mer frequency, TF over GST control) | 1.29 fold enrichment (6-mer frequency, TF over GST control) | 1.12 fold enrichment (6-mer frequency, TF over GST control) | 1.12 fold enrichment (6-mer frequency, TF over GST control) | 1.35 fold enrichment (6-mer frequency, TF over GST control) | 1.27 fold enrichment (6-mer frequency, TF over GST control) | 1.17 fold enrichment (6-mer frequency, TF over GST control) | 1.42 fold enrichment (6-mer frequency, TF over GST control)
ATCTGT | 1.21 fold enrichment (6-mer frequency, TF over GST control) | 1.2 fold enrichment (6-mer frequency, TF over GST control) | 1.22 fold enrichment (6-mer frequency, TF over GST control) | 1.17 fold enrichment (6-mer frequency, TF over GST control) | 1.21 fold enrichment (6-mer frequency, TF over GST control) | 1.2 fold enrichment (6-mer frequency, TF over GST control) | 1.11 fold enrichment (6-mer frequency, TF over GST control) | 1.12 fold enrichment (6-mer frequency, TF over GST control)
CTTACT | 1.32 fold enrichment (6-mer frequency, TF over GST control) | 1.22 fold enrichment (6-mer frequency, TF over GST control) | 1.26 fold enrichment (6-mer frequency, TF over GST control) | 1.21 fold enrichment (6-mer frequency, TF over GST control) | 1.18 fold enrichment (6-mer frequency, TF over GST control) | 1.3 fold enrichment (6-mer frequency, TF over GST control) | 1.27 fold enrichment (6-mer frequency, TF over GST control) | 1.3 fold enrichment (6-mer frequency, TF over GST control)
TCACTA | 1.24 fold enrichment (6-mer frequency, TF over GST control) | 1.18 fold enrichment (6-mer frequency, TF over GST control) | 1.25 fold enrichment (6-mer frequency, TF over GST control) | 1.07 fold enrichment (6-mer frequency, TF over GST control) | 1.23 fold enrichment (6-mer frequency, TF over GST control) | 1.15 fold enrichment (6-mer frequency, TF over GST control) | 1.05 fold enrichment (6-mer frequency, TF over GST control) | 1.06 fold enrichment (6-mer frequency, TF over GST control)
AAGTTT | 1.39 fold enrichment (6-mer frequency, TF over GST control) | 1.46 fold enrichment (6-mer frequency, TF over GST control) | 1.39 fold enrichment (6-mer frequency, TF over GST control) | 1.37 fold enrichment (6-mer frequency, TF over GST control) | 1.37 fold enrichment (6-mer frequency, TF over GST control) | 1.55 fold enrichment (6-mer frequency, TF over GST control) | 1.53 fold enrichment (6-mer frequency, TF over GST control) | 1.55 fold enrichment (6-mer frequency, TF over GST control)
CTCAGT | 1.11 fold enrichment (6-mer frequency, TF over GST control) | 1.18 fold enrichment (6-mer frequency, TF over GST control) | 1.1 fold enrichment (6-mer frequency, TF over GST control) | 1.06 fold enrichment (6-mer frequency, TF over GST control) | 1.12 fold enrichment (6-mer frequency, TF over GST control) | 1.09 fold enrichment (6-mer frequency, TF over GST control) | 1.24 fold enrichment (6-mer frequency, TF over GST control) | 1.08 fold enrichment (6-mer frequency, TF over GST control)
TGGAAA | 1.08 fold enrichment (6-mer frequency, TF over GST control) | 1.2 fold enrichment (6-mer frequency, TF over GST control) | 1.1 fold enrichment (6-mer frequency, TF over GST control) | 1.04 fold enrichment (6-mer frequency, TF over GST control) | 1.19 fold enrichment (6-mer frequency, TF over GST control) | 1.12 fold enrichment (6-mer frequency, TF over GST control) | 1.08 fold enrichment (6-mer frequency, TF over GST control) | 1.23 fold enrichment (6-mer frequency, TF over GST control)
AACACG | 1.14 fold enrichment (6-mer frequency, TF over GST control) | 1.15 fold enrichment (6-mer frequency, TF over GST control) | 1.25 fold enrichment (6-mer frequency, TF over GST control) | 1.22 fold enrichment (6-mer frequency, TF over GST control) | 1.13 fold enrichment (6-mer frequency, TF over GST control) | 1.22 fold enrichment (6-mer frequency, TF over GST control) | 1.3 fold enrichment (6-mer frequency, TF over GST control) | 1.23 fold enrichment (6-mer frequency, TF over GST control)
CCTGAA | 1.37 fold enrichment (6-mer frequency, TF over GST control) | 1.35 fold enrichment (6-mer frequency, TF over GST control) | 1.33 fold enrichment (6-mer frequency, TF over GST control) | 1.48 fold enrichment (6-mer frequency, TF over GST control) | 1.22 fold enrichment (6-mer frequency, TF over GST control) | 1.5 fold enrichment (6-mer frequency, TF over GST control) | 1.4 fold enrichment (6-mer frequency, TF over GST control) | 1.27 fold enrichment (6-mer frequency, TF over GST control)
ATACGC | 1.18 fold enrichment (6-mer frequency, TF over GST control) | 1.14 fold enrichment (6-mer frequency, TF over GST control) | 1.11 fold enrichment (6-mer frequency, TF over GST control) | 1.2 fold enrichment (6-mer frequency, TF over GST control) | 1.06 fold enrichment (6-mer frequency, TF over GST control) | 1.11 fold enrichment (6-mer frequency, TF over GST control) | 1.07 fold enrichment (6-mer frequency, TF over GST control) | 1.2 fold enrichment (6-mer frequency, TF over GST control)
CGTTCA | 1.2 fold enrichment (6-mer frequency, TF over GST control) | 1.25 fold enrichment (6-mer frequency, TF over GST control) | 1.12 fold enrichment (6-mer frequency, TF over GST control) | 1.14 fold enrichment (6-mer frequency, TF over GST control) | 1.07 fold enrichment (6-mer frequency, TF over GST control) | 1.08 fold enrichment (6-mer frequency, TF over GST control) | 1.12 fold enrichment (6-mer frequency, TF over GST control) | 1.19 fold enrichment (6-mer frequency, TF over GST control)
GTTTTC | 1.34 fold enrichment (6-mer frequency, TF over GST control) | 1.27 fold enrichment (6-mer frequency, TF over GST control) | 1.16 fold enrichment (6-mer frequency, TF over GST control) | 1.08 fold enrichment (6-mer frequency, TF over GST control) | 1.36 fold enrichment (6-mer frequency, TF over GST control) | 1.31 fold enrichment (6-mer frequency, TF over GST control) | 1.29 fold enrichment (6-mer frequency, TF over GST control) | 1.23 fold enrichment (6-mer frequency, TF over GST control)
CAACAC | 1.16 fold enrichment (6-mer frequency, TF over GST control) | 1.13 fold enrichment (6-mer frequency, TF over GST control) | 1.13 fold enrichment (6-mer frequency, TF over GST control) | 1.13 fold enrichment (6-mer frequency, TF over GST control) | 1.13 fold enrichment (6-mer frequency, TF over GST control) | 1.1 fold enrichment (6-mer frequency, TF over GST control) | 1.15 fold enrichment (6-mer frequency, TF over GST control) | 1.11 fold enrichment (6-mer frequency, TF over GST control)
